Compounds without any hit were thinned out: in the full panel of roughly 83,000, 20% have a hit.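 How to read the values: 0–100, growth inhibition (40 = 60% inhibited); 0, no net growth; -100 to 0, cell death (-40 = 40% of starting cells died; -100 = all dead).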 Unmarked numbers belong to inactive results. Active and inactive are the calls of the source. Rule for the calls: active = growth percent below 10; inactive = the rest.
Legend:
Test in all cases: NCI-60 one-dose screen, 48 h (100 = growth as untreated, 0 = no growth, -100 = all killed)
Details in all cases: 10 µM unless noted
NCI-H23 lung = tested on: NCI-H23 lung
NCI-H226 lung = tested on: NCI-H226 lung
NCI-H322M lung = tested on: NCI-H322M lung
HOP-62 NSCLC = tested on: HOP-62 NSCLC
NCI-H460 lung = tested on: NCI-H460 lung
HOP-92 NSCLC = tested on: HOP-92 NSCLC
NCI-H522 lung = tested on: NCI-H522 lung
A549/ATCC NSCLC = tested on: A549/ATCC NSCLC
786-0 renal = tested on: 786-0 renal
COLO 205 colon = tested on: COLO 205 colon
DU-145 prostate = tested on: DU-145 prostate
K-562 leukemia = tested on: K-562 leukemia
MALME-3M melanoma = tested on: MALME-3M melanoma
MDA-MB-231 breast = tested on: MDA-MB-231 breast
RXF 393 renal = tested on: RXF 393 renal
SF-268 CNS = tested on: SF-268 CNS
SF-295 CNS = tested on: SF-295 CNS
SF-539 CNS = tested on: SF-539 CNS
UACC-257 melanoma = tested on: UACC-257 melanoma
M14 melanoma = tested on: M14 melanoma

| Compound | growth (NCI-H23 lung) | growth (NCI-H226 lung) [%] | growth (NCI-H322M lung) [%] | growth (HOP-62 NSCLC) | growth (NCI-H460 lung) | growth (HOP-92 NSCLC) | growth (NCI-H522 lung) | growth (A549/ATCC NSCLC) | growth (786-0 renal) | growth (COLO 205 colon) | growth (DU-145 prostate) | growth (K-562 leukemia) | growth (MALME-3M melanoma) | growth (MDA-MB-231 breast) | growth (RXF 393 renal) | growth (SF-268 CNS) | growth (SF-295 CNS) | growth (SF-539 CNS) | growth (UACC-257 melanoma) | growth (M14 melanoma) |
| --- | --- | --- | --- | --- | --- | --- | --- | --- | --- | --- | --- | --- | --- | --- | --- | --- | --- | --- | --- | --- |
| O=C1/C(=C/c2ccccc2[N+](=O)[O-])Oc2ccc(O)c(O)c21 | 33.5% | 83.3 | 81 | 71.3% | 60.6% | 76.6% | -18% (active) | 72.3% | 47.2% | 57.7% | 32.5% | 17.2% | 45% | 45.6% | 5.8% (active) | 60.4% | 85.2% | 29% | 49.3% | 54.9% |
| CNC(=O)c1[nH]cc(-c2ccccc2)c1-c1cc(OC)c2c(c1OC)OCO2 | 104% | 94.6 | 103 | 94.5% | 108% | 96.7% | 87.9% | 96.7% | 94.8% | 102% | 106% | 98.7% | 105% | 96.2% | 94.1% | 93.6% | 106% | 102% | 101% | 98.3% |
| CCOC(=O)Nc1ccc(C(=O)/C=C/c2ccccc2)cc1 | 95% | 79.2 | 100 | 90.2% | 91.3% | 70.2% | 106% | 54.4% | 87.1% | 127% | 86.4% | 24.2% | 103% | 95.9% | 36.8% | 93.8% | 106% | 67.9% | 115% | 79.2% |
| O=C(CS(=O)c1oc(-c2cccs2)nc1S(=O)(=O)c1ccc(Br)cc1)c1ccccc1 (stereo not given) | 92.6% | 80.8 | 97.7 | 84.6% | 93.6% | 76% | 81.4% | 96.6% | 98.7% | 106% | 104% | 95.3% | 119% | 105% | 105% | 99.2% | 101% | 87% | 98.8% | 99.5% |
| CCOC(=O)Nc1ccc(-c2nc(-c3cccc(OC)c3)c(-c3ccnc(Br)c3)[nH]2)cc1 | 31.7% | 46.4 | 45.7 | 30.2% | 27.2% | 42.2% | 30.2% | 36.9% | 9.61% (active) | 49.2% | 51.9% | 11.9% | 40.5% | 41.2% | -27% (active) | 51.9% | -36.1% (active) | 21.7% | 56.1% | 36% |
| CCCCCCn1c(-c2ccc(C(=O)O/N=C(\N)c3ccc4c(c3)OCO4)cc2)nc(-c2ccccc2)c1-c1ccccc1 | -30.8% (active) | 64.6 | 73.9 | 64.8% | 4.23% (active) | -57.5% (active) | -58.9% (active) | -25.3% (active) | -65.9% (active) | 35.7% | 0.0183% (active) | -29.7% (active) | 28.1% | 26.3% | -27.2% (active) | 41.1% | 30.6% | -30.2% (active) | 62% | 56.2% |
| COc1ccc(C2=Nn3c(nnc3-c3cc(Cl)cc(Cl)c3Cl)SC2)cc1 | 3.14% (active) | 64.8 | 36.4 | -2.41% (active) | -18.9% (active) | 22.3% | -17.8% (active) | 21.9% | 6.36% (active) | -34.4% (active) | 6.93% (active) | 2.96% (active) | 37.2% | 10.3% | 14.4% | 22.6% | 0.025% (active) | -8.32% (active) | 37% | -45.3% (active) |
| Nc1nn(C(=O)Nc2ccc(Cc3ccccc3)cc2)c2ccc(Cl)cc12 | 70.1% | 63.5 | 65.9 | 67.8% | 28.9% | 99.8% | 73.1% | 38.3% | 64% | 34.9% | 85.6% | 3.86% (active) | 55.9% | 59.7% | 93.3% | 81.4% | 27% | -19.2% (active) | 42.1% | 37.2% |
| COc1cc(CCCO)c(OC)c(OC)c1OC | 104% | 102 | 96.1 | 111% | 108% | 100% | 106% | 102% | 103% | 122% | 109% | 104% | 100% | 109% | 108% | 101% | 106% | 97.1% | 103% | 110% |
| O=c1ccc(N=Nc2ccccc2)ccc1Cl | 16.4% | 87.7 | 103 | 93.9% | 98% | 114% | -22.6% (active) | 103% | 48.8% | 68.4% | 93.2% | 0.344% (active) | 55% | -1.83% (active) | 6.49% (active) | 92.5% | 69.6% | 45.8% | 74.6% | 46.6% |
| CN1CCN(CC(=O)N2c3cccc4cccc(c34)N(C(=O)CN3CCN(C)CC3)C2c2cn(-c3ccccc3)nc2-c2cccc([N+](=O)[O-])c2)CC1 | 1.14% (active) | 88.2 | 32.9 | -20.2% (active) | 1.88% (active) | 42.9% | -3.45% (active) | 15.7% | -83.4% (active) | -68.5% (active) | 28.7% | -43.9% (active) | -86.7% (active) | -60.9% (active) | -19.1% (active) | 7.89% (active) | -67.1% (active) | -86.1% (active) | -75.9% (active) | -81.7% (active) |
| O=C1NC(=O)C(Cn2cnc3ccccc32)N1 (stereo not given) | 98.4% | 103 | 99 | 102% | 101% | 97.4% | 95.9% | 97.8% | 99.2% | 107% | 110% | 106% | 103% | 103% | 114% | 100% | 104% | 96.4% | 101% | 103% |
| CCOC(=O)Cn1c(=O)c2c(c3ccccc3n2C)n2nnc(-c3ccccc3)c12 | 102% | 128 | 115 | 95.5% | 102% | -15.2% (active) | 92.6% | 106% | 104% | 114% | 111% | 84.8% | 118% | 103% | 108% | 95.2% | 110% | 102% | 102% | 97.6% |
| N#Cc1c(Nc2cccc(Cl)c2)sc(C(=O)c2cc3cc(Cl)ccc3o2)c1N | 77% | 94 | 113 | 107% | 46.7% | 8.1% (active) | 34.8% | 94.1% | 96.9% | 89% | 30.6% | 51.9% | 101% | 75.6% | 105% | 67.7% | 123% | 84% | 102% | 105% |
| COc1ccc2c(c1)nc(NNC(=O)c1cnccn1)c1cccn12 | 33.4% | 39.3 | 28.5 | 28.6% | 7.94% (active) | 64.3% | 9.5% (active) | 24.6% | 26.1% | 7.24% (active) | 31.1% | 13.9% | 46.3% | 30.4% | 48% | 30.4% | 13.6% | 23.5% | 25.7% | 8.27% (active) |
| COc1ccc(/C=C/c2c(C(=O)/C=C/c3ccc(Cl)cc3)c(C)nc3ccccc23)cc1 | 35.8% | 12.4 | 68.6 | 22.7% | 0.257% (active) | 70.2% | 23.6% | 84.1% | 14.3% | 58.4% | 13.8% | 9.27% (active) | 28% | 34.1% | -18.6% (active) | 58.7% | 42.2% | 14.4% | 38.8% | 14.7% |

From PubChem BioAssay (NCI)
